A selection: hits, their analogues and other compounds. The true share with any hit is near 2%.
aSyn rescue: rescues yeast growth from alpha-synuclein toxicity; AID 652106; 0.14% of 370,000 active; Yeast expressing alpha-synuclein, growth rescue, BacTiter-Glo, 24 h; Potency, µM (top dose mostly 46.1 µM), usual class: activators; note: nearly all actives have a fitted effect of over 65% in size
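Galactose-induced alpha-syn yeast (OD600=0.02, raffinose-pregrown) + pinned cpd, 24 hr, 30 deg C; growth by BacTiter-Glo luminescence. Growth restoration scores as activation.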
Rango dissoc inh: inhibition of RanGTP-driven Rango-importin beta dissociation; O95149+P62826; Biochemical FRET Rango-importin beta, RanGTP-induced dissociation; Potency, µM (series often up to 46.1 µM); 0.071% of 340,000 active; AID 540253; calls by dose curve; note: nearly all actives have a fitted effect of over 45% in size
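Compounds sat 5 min at room temperature with 0.1 uM Rango biosensor plus 0.25 uM importin beta, then FRET pre-read. RanGTP-RCC1 (0.6 uM Ran, 2mM GTP, 0.2 uM RCC1) added for 45 min, and the CFP/YFP post-read measured blocked complex dissociation.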
TDP-43 yeast inh: rescues yeast growth from TDP-43 toxicity | 1.8% of 410,000 active | TDP-43 expressing yeast growth rescue, BacTiter-Glo, 24 h | Potency, µM (series often up to 46.1 µM), hits mostly activators | AID 652104; note: nearly all actives have a fitted effect of over 50% in size
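Yeast expressing TDP-43 (pregrown in raffinose, seeded at OD600=0.02 in galactose medium) exposed to compounds 24 hr at 30 deg C. Growth read by BacTiter-Glo luminescence; rescue of toxicity appears as increased signal.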
Rango-impB inh: inhibitors of Rango-importin beta complex formation; Rango CFP/YFP FRET sensor + importin beta, 45 min; Potency, µM (doses to about 92.2 µM); 0.031% of 340,000 active; calls by dose curve; note: nearly all actives have a fitted effect of over 15% in size
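FRET biosensor (snurportin 1 IBB flanked by EYFP and cerulean), 50 nM, with compound 5 min, then 0.125 microM importin beta in PBS, 1 mM DTT, 0.02% Tween-20, 0.1% BSA. CFP/YFP ratio read after 45 min at room temperature; pre-read flags interference.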
S-ASM inh: human S-ASM enzyme inhibition | P17405 | placental ASM, HMU-PC fluorogenic substrate, 60 min | Potency, µM (top dose mostly 57.5 µM), most hits filed as inhibitors | 0.006% of 340,000 active
Target sequence (P17405 47-631 limits assumed): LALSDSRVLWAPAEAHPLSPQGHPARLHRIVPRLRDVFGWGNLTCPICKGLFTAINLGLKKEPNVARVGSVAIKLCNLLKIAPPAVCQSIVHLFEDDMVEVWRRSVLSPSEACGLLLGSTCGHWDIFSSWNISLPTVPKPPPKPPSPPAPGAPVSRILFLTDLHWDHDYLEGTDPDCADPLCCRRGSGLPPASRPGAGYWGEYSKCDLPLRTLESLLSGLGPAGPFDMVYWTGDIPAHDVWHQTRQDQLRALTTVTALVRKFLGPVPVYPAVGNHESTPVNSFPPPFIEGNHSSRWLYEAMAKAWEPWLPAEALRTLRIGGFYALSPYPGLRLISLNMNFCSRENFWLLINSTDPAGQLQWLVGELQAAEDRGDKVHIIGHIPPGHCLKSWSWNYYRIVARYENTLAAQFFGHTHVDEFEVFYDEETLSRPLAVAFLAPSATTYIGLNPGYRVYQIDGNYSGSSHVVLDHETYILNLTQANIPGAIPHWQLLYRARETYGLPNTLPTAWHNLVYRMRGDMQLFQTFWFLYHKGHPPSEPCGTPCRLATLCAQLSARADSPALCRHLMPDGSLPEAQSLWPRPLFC
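qHTS format. ASM enzyme prepared from human placenta hydrolyses the fluorogenic substrate HMU-PC0 (9 uM final) over 60 min at 37 °C after a 10 min compound preincubation.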
Abeta rescue: restores growth of yeast expressing A-beta42 peptide | yeast expressing A-beta42, growth rescue, OD600, 48 h; response scale: 0% DMSO, 100% iron-clioquinol control | Potency, µM (series often up to 46.1 µM), actives largely listed as activators | 0.063% of 410,000 active | AID 1347071; note: nearly all actives have a fitted effect of over 55% in size
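Growth rescue measured by 600 nm absorbance after 48 h yeast culture at 30 C with compound. Values normalized between DMSO and an equimolar ferric chloride plus clioquinol control.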
Of the large screens only hits and unclear results are named; the others gave an inactive call. Unless noted, calls come from the whole dose curve; as a rule, active = well fitted curve in the direction sought with a large enough effect; inconclusive = small, poorly fitted or top-dose-only effect, or another doubt; inactive = no such curve, though single readings can be large; an effect the other way counts as inactive or inconclusive.

O=C1c2sccc2-c2cccc3cccc1c23	aSyn rescue inconclusive (no result: Rango dissoc inh, Rango-impB inh, S-ASM inh)
Cc1cccc(N2CCN(C(=O)c3ccc4nc[nH]c4c3)CC2)c1C	none
Cc1ccc(NCc2cccn2-c2nnc(N3CCC(C(=O)NCCc4ccc(Cl)cc4)CC3)s2)cc1	TDP-43 yeast inh 35.5µM, Abeta rescue inconclusive (no result: aSyn rescue, Rango dissoc inh, Rango-impB inh, S-ASM inh)
Cc1ccccc1N(C)C(=O)C1CCCN(c2ncnc3c2nc2n3CCCCC2)C1 (stereo not given)	none
COc1ccc(C(=O)N/N=C(\c2ccccc2)c2ccccn2)cc1	TDP-43 yeast inh 22µM, Rango-impB inh inconclusive
C/C(=N\NC(=O)c1ccc(Cl)c(Cl)c1)c1ccccn1	aSyn rescue 4µM, TDP-43 yeast inh 7.1µM
CC(=O)N1c2ccccc2C(=O)C1N1CCN(c2ccc(F)cc2)CC1 (stereo not given)	TDP-43 yeast inh inconclusive (no result: aSyn rescue, Rango dissoc inh, Rango-impB inh, S-ASM inh)
Cc1cccc(NC(=O)c2cc(S(=O)(=O)N(C)c3ccc(F)cc3)ccc2Cl)n1	TDP-43 yeast inh 11.2µM
Cc1ccc(NC(=O)CC(C)S(=O)(=O)c2ccc3c(c2)NC(=O)CO3)cc1Cl (stereo not given)	none (no result: aSyn rescue, Rango dissoc inh, Rango-impB inh, S-ASM inh)
COc1ccccc1NC(=S)N1CCN(c2cccc(C)c2C)CC1	TDP-43 yeast inh 18µM, Abeta rescue inconclusive
O=C(C1CCCN(c2ncnc3c2nc2n3CCCCC2)C1)N1CCN(c2cccc(Cl)c2)CC1 (stereo not given)	TDP-43 yeast inh 20µM (no result: Abeta rescue)
CCCCCCC1CC(CCc2nc(=S)[nH][nH]2)C(=O)O1 (stereo not given)	none
CCOC(=O)c1ccc(NC(=O)c2ccc(CN3C(=O)CCn4nc(C)cc43)cc2)cc1	none (no result: aSyn rescue, Rango dissoc inh, Rango-impB inh, S-ASM inh)
O=C(c1ccc2ncsc2c1)N1CCN(c2nc3ccccc3s2)CC1	TDP-43 yeast inh inconclusive
COc1ccccc1CNS(=O)(=O)c1ccc2c(c1)CC(C)N2C(C)=O (stereo not given)	none (no result: aSyn rescue, Rango dissoc inh, Rango-impB inh, S-ASM inh)
COc1cccc(N2CCN(C(=S)Nc3ccccc3OC)CC2)c1	none
COc1ccc(NC(=O)N2c3ccccc3CC2C)cc1OC (stereo not given)	TDP-43 yeast inh 12.6µM (no result: aSyn rescue)
COc1ccc2cc3cc(C(=O)NCCN4CCc5ccccc5C4)oc3nc2c1	aSyn rescue 25.1µM, Rango dissoc inh inconclusive, TDP-43 yeast inh 11.2µM
Cc1ccccc1NC(=O)c1ccc(F)c(S(=O)(=O)NCC2CCCO2)c1 (stereo not given)	none
CCN(CC)CCNC(=O)c1ccc(NC(=O)c2cccc(S(=O)(=O)N(C)C3CCCCC3)c2)cc1	none
CCOC(=O)c1sc(Nc2ccccc2Cl)nc1C	TDP-43 yeast inh 20µM
COc1ccc2cc3cc(C(=O)N4CCCCCC4)oc3nc2c1	none
Cc1ccc(N2CCN(C(=O)C3CCCN(c4ncnc5c4nc4n5CCCCC4)C3)CC2)c(C)c1 (stereo not given)	none (no result: Abeta rescue)
CCOC(=O)c1sc(NCCNc2nc(C)c(C(=O)OCC)s2)nc1C	none
O=C(c1ccc2c(=O)n(CCc3ccccc3)c(=O)[nH]c2c1)N1CCN(c2ccc(Cl)cc2)CC1	none (no result: aSyn rescue, Rango dissoc inh, Rango-impB inh, S-ASM inh)
OC(c1ccccc1)(c1nc(-c2ccc3ccccc3c2)cs1)C(F)(F)F (stereo not given)	none (no result: Rango dissoc inh, Rango-impB inh, S-ASM inh)
O=S(=O)(c1ccccc1)N1CCN=C1SCc1c(F)cccc1Cl	TDP-43 yeast inh 11.2µM
O=C(N/N=C/c1sc(N2CCOCC2)nc1-c1ccccc1)c1ccccc1O	Rango dissoc inh inconclusive, TDP-43 yeast inh 14µM, Rango-impB inh inconclusive
Cc1ccc(C)c(N2CCN(C(=O)C3CCCN(c4ncnc5c4nc4n5CCCCC4)C3)CC2)c1 (stereo not given)	TDP-43 yeast inh 25.1µM
Cc1ccccc1C(=O)OCn1nnc2ccccc2c1=O	TDP-43 yeast inh 14.1µM
O=C(Cn1cnc2onc(-c3ccc(F)cc3)c2c1=O)N1CCN(c2ccc(F)cc2)CC1	aSyn rescue inconclusive, TDP-43 yeast inh 35µM (no result: Rango dissoc inh, Rango-impB inh, S-ASM inh)

Assay outcomes: PubChem BioAssay, National Center for Advancing Translational Sciences (NCATS)
